Assay results reported in ChEMBL document CHEMBL3988442, “University of Dundee, Small-Polar-MMV Screening Library” (2021).
Out of some 48,000 compounds screened, about 13,000 (27%) showed an effect of 50% or more. Some of the results follow.

tested on: Wolbachia pipientis; assay: Anti-Wolbachia Cell-Based Screen; format: functional; parameters: scale not given: in the data most compounds retested in dose-response had high values; conditions: 5 µM

Compound | Percent Effect
Cc1ccc(CC(=O)N2CCn3cc(Cn4cncn4)nc3C2)cc1 | 8.244%
CN(C)Cc1cc(C2CCCN(S(=O)(=O)c3cccc(Cl)c3)C2)nn1C (centres undefined) | 157.3%
CCc1nsc(N2CCN(C(=O)c3ccnc(N(C)C)c3)CC2)n1 | -3.339%
CC(Cc1ccccn1)N(C)C(=O)c1ncc[nH]1 (centres undefined) | -16.95%
Cc1cnn(C(C)C2CC2)c1NC(=O)c1cnccn1 (centres undefined) | 2.38%
Cc1cc(C)c2nc(CN3CCCC(c4cc[nH]n4)C3)cc(O)c2c1 (centres undefined) | 54.67%
C=C(C)CN(CC)S(=O)(=O)c1ccccc1C#N | -2.977%
N#CCCn1cnc2c(F)cc(Br)cc2c1=O | 102.6%
Cc1cccc(NC2CCN(C(=O)Nc3ccc(F)cc3C)CC2)n1 | 119.5%
CC(C)c1nnsc1CN1CCc2[nH]nc(-c3ccc(Cl)cc3)c2C1 | -32.01%
CCOc1ccc(CN(C)C(=O)COc2ccc(C)nc2)cc1 | -6.842%
Cc1ncc(C(=O)N2CCC(N3CCc4ccccc4C3)CC2)c(O)n1 | -7.9%
Cc1nc([C@H]2C[C@@H]3CCN(C(=O)c4ccnnc4)C[C@H]3O2)sc1C | -5.019%
CC(=O)N1CCOCC(Cc2ccc3c(ccn3C)c2)C1 (centres undefined) | 138.8%
CCOCc1ccc(CNc2nc(OC)ncc2Cl)cc1 | -6.174%
O=S(=O)(Nc1ccccn1)c1cc(Cl)cc2c1OCC2 | -2.666%
COCCN(Cc1nccs1)C(=O)c1cc(-c2ccc(C)s2)n[nH]1 | -12.01%

Compound | Percent Effect
Cc1ccc(O[C@@H]2C[C@H]3CN(C(=O)c4cnccn4)CCN3C2)cc1.O=C(O)C(F)(F)F | -2.389%
O=C(O)C(F)(F)F.c1ccc(CN2Cc3nccn3CC(Cn3cncn3)C2)nc1 (centres undefined) | 98.39%
Cc1ccc(OC2CCN(CCn3cncn3)CC2)cc1 | -5.94%
CCc1ccc(CN2CCN(CCOC)[C@@H]3CS(=O)(=O)C[C@@H]32)cc1 | -8.66%
CCS(=O)(=O)N(C)c1ccc(C(=O)N2CCCC(C)C2)cc1 (centres undefined) | -1.245%
CC(C)CC(=O)NS(=O)(=O)c1ccc(C#N)cc1C(F)(F)F | 112.6%
CC(O)CNCc1ccccc1C(F)(F)F.Cl (centres undefined) | -7.899%
CCN(CC)S(=O)(=O)c1ccc(CCC(=O)NCc2cc(C)on2)cc1 | 7.778%
CN(C)S(=O)(=O)c1ccc(OCCNCCn2cccn2)cc1 | 11.92%
NC(=O)c1ccc(C(=O)N(Cc2ccc(O)cc2)CC2CC2)cc1 | -2.707%
Cn1cc(CN2CCCN(C(=O)c3cn4ccccc4n3)CC2)cn1 | 23.55%
Cc1nc(C)n(CC2CCCN2CC(=O)Nc2cc(C)on2)n1 (centres undefined) | 98.7%
COCCN(C(=O)c1cc(C)no1)c1ccc(C#N)cc1 | -3.36%
COc1ccc(NC(=O)c2ccoc2C)c(N2CCN(C(C)=O)CC2)n1 | 0.9885%
Cc1ncnc2c1CCN(C(=O)N(C)C)CC2 | 95.78%
CCn1cnnc1CNC(=O)N1CCOC(c2ccccc2Cl)C1 (centres undefined) | -10.89%
CN(C)c1cnn(CC(=O)N2Cc3ccccc3C2)c(=O)c1 | 8.607%
